CSC inhib: cancer stem cell viability inhibitors, primary screen, luminescence; inhibition, % at 7.5 µM; AID 2717, 2010; 1.1% of 300,000 active; cancer stem cell-like cells viability; in the data active means inhibition above about 75%; tested in HMLE shEcad cells
aSyn UTR inh: MLPCN primary screen, SNCA 5' untranslated region; alpha-synuclein 5'UTR reporter, inhibitor activity; inhibition, % (tested at 7.5 µM); 0.82% of 300,000 active; AID 1813, 2009; in the data active means inhibition above about 60%;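 further: H4 neuroglioblastoma cells stably carrying SNCA 5'UTR luciferase fusion; 0% = DMSO wells and 100% = positive control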
Bfl-1 A1 inh: caspase 3/7 activation in MEF A1-2A-BIM cells, primary screen, A1 inhibitor project, cell-based, luminescence, HTS | AID 2462, 2010 | Caspase-Glo 3/7 luminescence, 3 h; percent of clofoctol response, vehicle zero | 0.066% of 330,000 active | caspase activation, % (test concentration not listed);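 active means over half of replicate activation scores above 10%, or exactly half above 10 with the replicate mean above 10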
Mdm2 MdmX PPI: inhibitors of human Mdm2-MdmX association, primary screen, cell-based, luminescence, split luciferase, SaOS-2, uHTS. Protein Mdm4 (Homo sapiens) + E3 ubiquitin-protein ligase Mdm2 (Homo sapiens), …. SaOS-2 split-luciferase Mdm2/MdmX complementation. inhibition, % at 8 µM. 3% of 330,000 active. AID 485346, 2010;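 active means inhibition of at least 50% at 8 µM in the primary screen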
Target sequence (O15151 whole entry, looked up): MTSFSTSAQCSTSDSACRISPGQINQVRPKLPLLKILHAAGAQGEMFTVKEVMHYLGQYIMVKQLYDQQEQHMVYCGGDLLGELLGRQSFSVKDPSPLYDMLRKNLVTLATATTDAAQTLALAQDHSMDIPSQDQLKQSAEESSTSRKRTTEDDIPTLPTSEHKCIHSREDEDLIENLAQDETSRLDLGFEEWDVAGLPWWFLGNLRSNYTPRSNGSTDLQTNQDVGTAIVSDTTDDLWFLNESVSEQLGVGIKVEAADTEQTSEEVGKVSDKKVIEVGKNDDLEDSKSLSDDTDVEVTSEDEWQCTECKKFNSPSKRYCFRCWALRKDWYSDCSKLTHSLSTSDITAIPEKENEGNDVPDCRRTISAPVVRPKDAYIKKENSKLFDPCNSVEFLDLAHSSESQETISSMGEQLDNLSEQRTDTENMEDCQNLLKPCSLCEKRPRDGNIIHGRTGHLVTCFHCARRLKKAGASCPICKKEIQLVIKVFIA
Target sequence (Q00987 whole entry, looked up): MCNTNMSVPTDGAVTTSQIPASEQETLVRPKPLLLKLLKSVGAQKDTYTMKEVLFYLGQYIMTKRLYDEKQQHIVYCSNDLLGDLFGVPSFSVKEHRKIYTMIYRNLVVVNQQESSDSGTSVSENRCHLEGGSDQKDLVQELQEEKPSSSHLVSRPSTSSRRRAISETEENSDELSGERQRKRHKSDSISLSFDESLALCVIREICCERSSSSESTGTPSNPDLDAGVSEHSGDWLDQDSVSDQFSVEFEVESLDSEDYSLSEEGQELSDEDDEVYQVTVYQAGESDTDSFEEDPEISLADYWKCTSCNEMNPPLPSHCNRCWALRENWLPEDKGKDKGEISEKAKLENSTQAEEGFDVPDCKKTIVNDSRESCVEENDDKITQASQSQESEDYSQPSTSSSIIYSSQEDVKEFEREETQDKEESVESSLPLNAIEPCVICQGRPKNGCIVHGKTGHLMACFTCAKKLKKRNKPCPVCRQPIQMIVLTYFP
Beta apoptosis: inhibitors of cytokine-induced beta cell apoptosis, primary screen, luminescence. INS-1E cytokine-induced death, ATP luminescence, 48 h; percent of positive-control rescue, neutral wells zero. protection from apoptosis, % (test concentration not listed). 0.8% of 300,000 active. AID 435005, 2010;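 active means Every replicate reaches about 75%, or at least half do and their mean reaches it too, limit read from the data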;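 further: 0% = cytokine-treated negative control wells and 100% = positive control rescue; higher means more ATP so stronger rescue from cytokine killing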
Mdm2 MdmX conf: Mdm2-MdmX complex disruptors, retested hits, confirmation, luminescence, single concentration. shares compounds with Mdm2 MdmX PPI. 55% of 10,000 active. AID 489028, 2010. Mdm2-MdmX binding, luminescent assay. inhibition, % at 8 µM; in the data active means inhibition above about 40%
FLuc counter: full-length luciferase signal inhibition, confirmation, counter-screen for Mdm2/MdmX interaction inhibitor project, cell-based, single concentration, SaOS-2; shares compounds with Mdm2 MdmX PPI; SaOS-2 full-length luciferase counterscreen, luminescence; inhibition, % at 8 µM; 77% of 6,200 active; AID 504607, 2011;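 active means mean inhibition at 8 µM reaching about 37%, which flags the compound as non-specific, limit read from the data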;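 further: p53-null SaOS-2 cells with luciferase driven by a doxycycline-inducible promoter; compound on cells about two nights before reading with doxycycline added after day one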
Starred values were filed as active, the others as inactive; ? = inconclusive; · = not tested or not shown. Only some compounds are listed: those with a hit (about 4.1% of all), similar ones and a draw of the others.

SMILES | CSC inhib | aSyn UTR inh | Bfl-1 A1 inh | Mdm2 MdmX PPI | Beta apoptosis | Mdm2 MdmX conf | FLuc counter
COc1ccc(-c2cc(-c3ccc(F)cc3)nc(N3CCN(C)CC3)n2)cc1 | 17 | -25 | 0 | 79* | · | 14 | ·
O=C(Nc1ccc2ccccc2c1)c1ccc(Cl)cc1 | 1 | -23 | -5 | -126 | · | · | ·
O=C(CNC(=O)c1ccc(S(=O)(=O)N2CCCC2)cc1)N/N=C/c1ccccc1Cl | 22 | 28 | 2 | -7 | -5 | · | ·
C[C@H](CO)N1C[C@H](C)[C@@H](CN(C)S(=O)(=O)c2cccs2)Oc2ccc(NC(=O)Nc3ccccc3)cc2C1=O | · | · | 1 | 16 | -1 | · | ·
Cc1nn(CC(=O)Nc2c(F)c(F)cc(F)c2F)c(=O)c2cccn12 | -7 | 5 | 1 | 26 | · | · | ·
C/C(=N\NC(=O)c1cc(C)oc1C)c1ccc(C)c([N+](=O)[O-])c1 | · | · | -1 | 96* | -5 | -13 | ·
Nc1ncnc2c1ncn2CCOc1ccccc1 | -21 | -8 | 1 | 59* | -2 | 7 | ·
Cc1coc2c1C(=O)C(=O)c1c-2ccc2c(C)cccc12 | 15 | -64 | 0 | 65* | 0 | 14 | ·
CCN1C(=O)[C@H]2[C@@H](c3ccc(-c4cccc(Cl)c4)cc3)N3CCCC[C@@]3(C(=O)OC)[C@H]2C1=O | 14 | 1 | -1 | 30 | 1 | · | ·
Cc1cc2nc(-c3ccc(SCC(=O)N4CCc5ccccc54)nc3)[nH]c2cc1C | 52 | -220 | -2 | 98* | 15 | 42* | 65*
O=C(CN1C(=O)NC(c2ccccc2)(c2ccccc2)C1=O)NCC(=O)Nc1ccc(F)cc1 | -11 | · | 0 | -4 | 1 | · | ·
CCOc1ccc2ccccc2c1C(=O)N1CCN(c2ccccc2)CC1 | · | 7 | 1 | 58* | -5 | 54* | 51*
COC(=O)C1=CN(c2cc(C)cc(C)c2)C=C(C(=O)OC)C1c1ccc(OC)c(O)c1 | 5 | 31 | 0 | 16 | 14 | · | ·
CS(=O)(=O)N(CC(=O)N1CCOCC1)c1ccccc1Br | -11 | -9 | -4 | 7 | 3 | · | ·
COCCCNC(=O)c1ccc(Cn2c(=O)c3ccccc3n(Cc3ccccc3C#N)c2=O)cc1 | · | ? | 0 | 53* | 0 | 19 | ·
N#CC1CCN(C(=O)c2ccc3c(Cl)c4c(nc3c2)CCCC4)CC1 | 2 | -16 | -1 | 52* | 2 | -15 | ·
CC(C)=CCc1c2c(c(O)c3c(=O)c4c(oc13)-c1cc(O)c(O)cc1OC4C=C(C)C)C=CC(C)(C)O2 (centres undefined) | -10 | -3 | 0 | 83* | 71 | 42* | 34
Cc1ccc(C(=O)Nc2nc(-c3ccccn3)cs2)s1 | 43 | · | -3 | 58* | 95* | 76* | 35
O=C(C#Cc1ccccc1)c1cccc([N+](=O)[O-])c1 | · | -28 | 1 | 88* | · | 16 | ·
c1ccc(N2CCN(Cc3nc4ccccc4[nH]3)CC2)nc1 | -2 | -11 | 1 | -6 | -4 | · | ·
CN(CC(=O)NCCc1ccc(Cl)cc1)S(=O)(=O)c1cccs1 | 4 | -25 | 1 | 2 | -2 | · | ·
O=C(Cc1c(F)cccc1Cl)NNC(=O)c1ccccc1Cl | -16 | · | 0 | 20 | -4 | · | ·
CCN1CCN(c2ccc(S(=O)(=O)N3CCCCC3)cc2NC(=O)c2cccc(Cl)c2)CC1 | -7 | 4 | 1 | 17 | 6 | · | ·
CC1Cc2cc(/C(O)=C3/C(=O)C(=O)N(CCCN4CCOCC4)C3c3ccc(C(C)C)cc3)ccc2O1 (centres undefined) | -21 | -27 | 0 | -12 | -9 | · | ·
Cc1ccc(S(=O)(=O)N2CCN(S(=O)(=O)N3CCC(C)CC3)CC2)cc1C | -9 | 6 | 1 | -1 | 5 | · | ·
SMILES | CSC inhib | aSyn UTR inh | Bfl-1 A1 inh | Mdm2 MdmX PPI | Beta apoptosis | Mdm2 MdmX conf | FLuc counter
COc1ccc(/C=C/C(=O)C(C(N)=O)=C2SCCS2)cc1 | 4 | -109 | 0 | -11 | -4 | · | ·
COc1ccc(-c2ccc(=O)n(CC(=O)Nc3cccc(O)c3)n2)cc1OC | -7 | 30 | 1 | 55* | -11 | 55* | 108*
O=C(Cn1c(=O)oc2cc(S(=O)(=O)N3CCCC3)ccc21)N1CCc2ccccc2C1 | -3 | 11 | 0 | 9 | 2 | · | ·
Cc1cc(NC(=O)c2cc(-c3ccncc3)nc3c(C)cccc23)no1 | 61 | 32 | 0 | 61* | 13 | 49* | 53*
O=C(NC(Cc1ccccc1)C(=O)O)/C(=C\c1ccccc1)NC(=O)c1ccc(Br)o1 (centres undefined) | -15 | 1 | 2 | 24 | · | · | ·
N/C(=N\OC(=O)c1cccc2ccccc12)c1cccc([N+](=O)[O-])c1 | 2 | -123 | 0 | 76* | -7 | 58* | 128*
CCc1ccc(-c2cc(C)no2)cc1S(=O)(=O)N1CCCN(Cc2ccc(F)cc2)C1 | -10 | 3 | 0 | 68* | -1 | 27 | ·
COc1ccc(CN2C(=O)c3cccnc3C2=O)cc1S(=O)(=O)N1CCOc2ccc(C)cc21 | -7 | 13 | -1 | -6 | -5 | · | ·
Cc1[nH]n(C(N)=S)c(=O)c1N=Nc1cccc(C(F)(F)F)c1 | 13 | -165 | -5 | -42 | 28 | · | ·
COc1cc(C(=O)Oc2ccccc2/C=N/NC(=O)c2ccc(Cl)cc2Cl)cc(OC)c1OC | 22 | -25 | -1 | 56* | 92* | 23 | ·
CC1C(=O)C(C)C(c2cc(Cl)ccc2O)NC1c1cc(Cl)ccc1O (centres undefined) | 48 | 28 | 1 | 39 | 4 | · | ·
CCc1nnc(NC(=O)C2CCCN2C(=O)Nc2ccc(Cl)cc2)s1 (centres undefined) | -13 | -7 | 0 | 4 | -2 | · | ·
COc1ccc(-[n+]2c(C)cc(/C=C3\Sc4ccccc4N3C)cc2C)cc1 | 56 | -3 | -2 | 83* | 116* | 78* | 16
CC(Nc1nc(-c2ccc(F)cc2)cs1)c1nc2cc(C(F)(F)F)ccc2n1CCCO (centres undefined) | 39 | -5 | 0 | 30 | -14 | · | ·
Cc1ccc(Cl)cc1N1CCN(Cc2nc3c(c(=O)[nH]c(=O)n3C)n2Cc2ccccc2F)CC1 | 118* | -7 | 0 | 51* | -16 | 35 | 77*
COc1cc(-c2nc3ccccc3s2)ccc1O | 21 | -222 | -6 | -121 | 2 | · | ·
Cc1ccc(NC(=O)c2cc(N3CCOCC3)nc3ccccc23)cc1 | 22 | 13 | 0 | 55* | -3 | 34 | 45*
O=C(O)c1ccc(S(=O)(=O)/N=C2\C=C(Nc3ccccc3F)C(=O)c3ccccc32)cc1 | 104* | -45 | -2 | 72* | 99* | 65* | 5
COc1cccc(NC(=O)CSc2nc3ccccc3nc2N2CCOCC2)c1 | -2 | 30 | 0 | 32 | 1 | · | ·
